IL-1B inflam inh: inflammasome signaling inhibition, IL-1 beta readout | AID 743279 | THP-1 LPS/ATP IL-1B secretion, AlphaLISA, 16 h; stronger effect = lower value | activity change, % at 57.5 µM | 4.7% of 360,000 active; in the data active = activity change below about -50%; inconclusive = mostly about -30% to -49%
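Secreted IL-1B measured by AlphaLISA bead assay after 16 h compound exposure of THP-1 cells; compounds (final up to 57.5 uM) added 1 h before LPS (250 ng/mL) and ATP (1.25 mM) stimulation; lower signal means less secretion.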
DT40 TDP1 CPT: DT40-hTDP1 cell growth loss with CPT. chicken DT40 Tdp1-/-;hTDP1 cells + 20 nM CPT, ATP luminescence, 48 h. Potency, µM (highest dose often 46.2 µM), hits mostly inhibitors. 12% of 420,000 active. AID 686979; note: nearly all actives have a fitted effect of over 55% in size
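Cell growth measured by CellTiter-Glo luminescence after a minimum 48 h, 37 C compound exposure with 20 nM CPT in Tdp1-knockout DT40 cells stably expressing hTDP1, seeded 400/well; qHTS titration format.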
HT1080 IDH1KD tx: toxicity to HT-1080 IDH1 knockdown cells (counter line); HT-1080 IDH1 knockdown viability, ATP luminescence, 48 h; Potency, µM (top dose mostly 46.1 µM), most hits filed as cytotoxic; 2% of 360,000 active; AID 686971
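After a 2 h attachment period, IDH1KD HT-1080 cells took pin-transferred compound for 48 h at 37 °C; ATP-based luminescence after 10 min room-temperature reagent incubation reported viability.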
TDP1 cell noCPT: qHTS for Inhibitors of human tyrosyl-DNA phosphodiesterase 1 (TDP1): qHTS in cells in absence of CPT. Potency, µM (doses to about 46.2 µM), usual class: inhibitors. 15% of 420,000 active. DT40 Tdp1-/- hTDP1 cells, no CPT, ATP luminescence, 48 h; note: nearly all actives have a fitted effect of over 55% in size
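Readout: luminescence from CellTiter-Glo after 30 min in the dark at RT. Cells: DT40 Tdp1-/- with stable hTDP1, 400/well. Exposure: compounds alone, ≥48 hr, 37 °C.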
HT1080NT lethal: kills 2HG-producing HT-1080-NT fibrosarcoma cells. HT-1080-NT fibrosarcoma viability, CellTiter-Glo ATP luminescence, 48 h. Potency, µM (top dose mostly 46.1 µM), hits mostly cytotoxic. 1.6% of 360,000 active;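 note: NT is the 2HG producing partner of a matched IDH1 knockdown line; nearly all actives have a fitted effect of over 55% in size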
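Viability of the 2HG-overproducing fibrosarcoma line after 48 hours of compound exposure at 37 degrees C was determined by luminescence with CellTiter-Glo, and concentration-effect curves were then fitted and categorized.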
uPA generation: blocks generation of uPA at the cell surface. cell surface uPA generation assay, qHTS. Potency, µM (doses to about 38.3 µM), hits mostly inhibitors. 0.31% of 330,000 active; active = well fitted inhibition curve with a large enough effect; inconclusive = small, poorly fitted or top-dose-only effect; inactive = no such curve, though single readings can be large or run the other way; tested in mouse RAW 264.7 cells; note: nearly all actives have a fitted effect of over 55% in size
Hits are given with their value; – = inactive; ? = inconclusive; · = not tested or not shown; [ ] = another dose, or the depositor's remark. Shown are actives, neighbours in structure and some others; about 19% of the full set was active somewhere. Unless noted, calls come from the whole dose curve; as a rule, active = well fitted curve in the direction sought with a large enough effect; inconclusive = small, poorly fitted or top-dose-only effect, or another doubt; inactive = no such curve, though single readings can be large; an effect the other way counts as inactive or inconclusive.

SMILES | IL-1B inflam inh | DT40 TDP1 CPT | HT1080 IDH1KD tx | TDP1 cell noCPT | HT1080NT lethal | uPA generation
O=C(CSc1nc(=O)[nH]c2c1CCCC2)Nc1cc(C(F)(F)F)cc(C(F)(F)F)c1 | – | 18µM | – | 23µM | – | –
Cc1ccc(NC(=O)Cn2c(=O)n(CCC(=O)N3CCc4ccccc4C3)c(=O)c3ccccc32)c(C)c1 | · | 21µM | · | 23µM | · | ·
CC[C@H]1O[C@H](C)CC2=C1C(=O)OC(C)(C)O2 | – | – | – | – | – | ·
COc1cc(Cl)cc(/C=C/c2ccc3ccccc3n2)c1OC(C)=O | -102 | ? | 15µM | ? | 15µM | –
O=C(Nc1ccc2c(c1)OCO2)c1cc2ncc(Br)cn2n1 | – | ? | – | 21µM | – | –
Cc1ccc2c(Cl)c(Cc3ccccc3)c(=S)[nH]c2n1 | – | ? | – | ? | – | –
CCOC(=O)[C@]12CCC=C1N(Cc1cccc3ccccc13)C(=O)[C@H](CC(=O)NCCCOC)C2 | – | 18µM | – | 15µM | – | ·
COc1ccc(OC)c(NC(=O)CN2CCc3ccccc3C2)c1 | ? | ? | – | ? | – | –
CCCC(=O)c1ccc(N2CCN(C(=O)c3ccc(Br)cc3)CC2)c(F)c1 | – | 23µM | – | 7.3µM | – | –
O=C(N/N=C/c1ccccc1Cl)c1cccc(F)c1 | ? | – | – | – | – | ·
CCC(=O)N1CCc2cc(CNS(=O)(=O)c3ccccc3F)ccc21 | · | – | · | – | · | ·
O=C(NCCCN1CCN(c2ccccc2F)CC1)C1CCN(S(=O)(=O)c2cccs2)CC1 | – | 13µM | – | ? | – | ·
COc1ccc([C@H]2CC(=O)C=C(/C=C/c3ccccc3)C2)cc1OC | ? | 18µM | – | ? | – | –
CC(C)(C)S(=O)(=O)N1C[C@H]2C(=CC[C@@H]3C(=O)N(c4ccccc4)C(=O)[C@@H]32)[C@H]1CCO | – | – | – | ? | – | –
S=C(N/N=C/c1ccco1)NC1CC2CCC1C2 (configuration not stated) | – | ? | – | ? | – | –
Cc1cccc2cc(/C=C/C(=O)c3ccco3)c(Cl)nc12 | – | 4.6µM | – | 8.2µM | – | –
COc1ccc(C(=O)C[n+]2ccc(-c3nnc4n3CCCCC4)cc2)cc1 | – | – | – | – | – | –
CCNC(=S)N/N=C/c1ccccc1[N+](=O)[O-] | – | 23µM | – | ? | – | –
CC(/C=C/c1ccccc1)=N\NC(=O)Cn1cncn1 | – | – | – | – | – | –
COc1ccc(C(=O)Cc2ccc(OC)c(OC)c2)cc1 | – | – | – | – | – | –
COCCCNC(=O)CN1C(=O)c2cccnc2Sc2ccccc21 | · | – | · | – | · | ·
CCNS(=O)(=O)c1ccc(CCC(=O)Nc2cc(Cl)ccc2Oc2ccccc2)cc1 | ? | ? | ? | ? | ? | –
CC(C)Oc1ccc(CN2CCCC(CO)(Cc3ccccc3)C2)cc1CO (configuration not stated) | -54 | 29µM | – | ? | – | –
O=C(c1cc2ccccc2oc1=O)N(Cc1ccccc1)Cc1ccc2c(c1)OCO2 | ? | ? | – | ? | – | –
COc1ccc(-c2nc3ccc(N4CCCC4)cc3c(=O)[nH]2)cc1OC | – | 13µM | – | 21µM | – | –
SMILES | IL-1B inflam inh | DT40 TDP1 CPT | HT1080 IDH1KD tx | TDP1 cell noCPT | HT1080NT lethal | uPA generation
COc1ccc(NC(=O)c2cc3c(CO)cnc(C)c3oc2=Nc2cccc(C)c2)c(OC)c1 | – | ? | – | 4.11µM | – | –
COc1ccc(-c2cc(C(=O)N3CCN(c4ccccc4)CC3)c3ccccc3n2)cc1OC | – | ? | – | 16µM | – | –
CCOC1=C2[C@@H](CN(S(=O)(=O)c3ccc(C)cc3)[C@H]2c2cccc3ccccc23)[C@H]2C(=O)N(C3CCCCC3)C(=O)[C@H]2C1 | – | 13µM | – | 10µM | – | ·
CCOC(=O)N1CCN(Cc2ccc(O)c3ncccc23)CC1 | – | 0.581µM | 6.51µM | 0.651µM | 20.6µM | –
COC(=O)c1[nH]c2ccccc2c1NC(=O)CN1CCN(c2cccc(Cl)c2)CC1 | – | 26µM | – | 16µM | – | –
CCc1nnc(NC(=O)c2nc(SCc3ccc(F)cc3)ncc2Cl)s1 | · | – | · | – | · | ·
O=C(CSc1ccccn1)N1CCNC1=O | – | – | – | – | – | –
Cc1ccc(SCC(=O)N2CCN(S(=O)(=O)c3cccs3)CC2)cc1 | – | – | – | ? | – | –
CNCc1ccccc1Sc1cccc2ccccc12 | -55 | 23µM | – | 23µM | – | –
CC(C)(C)c1ccc(C(=O)NCC(c2cccs2)S(=O)(=O)c2ccccc2)cc1 (configuration not stated) | · | 16µM | · | 15µM | · | ·
CCC1CCc2nc3sc(C(=O)Nc4ccc(C)cc4C)c(N)c3cc2C1 (configuration not stated) | · | ? | · | 23.1µM | · | ·
CSc1nc(-c2ccc(C)cc2)[nH]c1S(=O)(=O)c1ccccc1 | – | – | 23.1µM | – | – | –
COCC(C)NC(=S)Nc1ccccc1[N+](=O)[O-] (configuration not stated) | – | – | – | – | – | –
O=c1c(-c2ccco2)[n+]([O-])c2ccccc2n1OCc1ccccc1F | – | – | – | ? | – | ·
Cc1cccc(C)c1NC(=O)C(c1ccccc1)N1CCN(C/C=C/c2ccccc2)CC1 (configuration not stated) | – | 18µM | – | ? | – | ·
COC(=O)C1=C(C)N(Cc2ccccc2)C(=NCc2ccc(OC)cc2)N[C@H]1c1ccccc1 | -52 | 7.3µM | ? | 8.2µM | – | ?
COc1ccc2cc(C3CC(c4ccco4)=NN3S(=O)(=O)c3ccccc3)c(Cl)nc2c1 (configuration not stated) | ? | ? | – | 15µM | – | –
CC1CC(C)C(=O)C(C(CC2CC(=O)NC(=O)C2)OC(=O)CC(=O)c2ccccc2)C1 (configuration not stated) | – | 0.37µM | ? | 0.41µM | ? | –
Cn1c(=O)c(-c2ccccc2)nc2cnc(OCc3ccccc3)nc21 | · | – | · | – | · | ·
CCOC(=O)C1=CCC(c2ccccc2Cl)N(S(=O)(=O)c2ccc(C)cc2)C1 (configuration not stated) | – | 15µM | – | ? | – | ·
Cc1ccc(-n2sc3cc(F)ccc3c2=O)c(C)c1 | -103 | 2.9µM | ? | 2.3µM | ? | ·
C#CCNC(=O)C[C@@H]1C[C@@]2(C(=O)OC)CCCCC=C2N(Cc2ccccc2)C1=O | – | – | – | – | – | ·
O=C(N/N=C/c1cccs1)c1n[nH]c2c1CCC2 | – | 4.1µM | 6.5µM | 3.7µM | 7.3µM | –

Compound activity as filed in PubChem BioAssay.
